Source: PubChem BioAssay (National Center for Advancing Translational Sciences (NCATS))
An excerpt weighted towards active compounds, which were near 21% of everything screened.
NS1 function inh = blocks influenza NS1 protein function. Potency, µM (series often up to 46.1 µM), without a hit: at the top dose activity, positive = more growth. hit rate 0.4% among 270,000; also: potency is read from the fitted curve at half-maximal effect; actives are rising curves; nearly all actives have a fitted effect of over 50% in size
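S. cerevisiae expressing influenza A NS1, grown in glucose, washed, then diluted 1:100 into pH 6.0 -URA galactose medium with 23 nl compound. Growth recovery read as OD600; NS1-free strain serves as control.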
Cycloheximide cs = affects cycloheximide protein synthesis inhibition readout, counter-screen | cell reporter, cycloheximide protein synthesis inhibition counterscreen | max response, % | hit rate 12% among 300,000 | AID 2314; in the data active = max response mostly above about 13%, no sharp cut-off; inactive = mostly below about 14%; also: read at 38.3 µM for the half of the compounds with a filed dose; 0% is about no effect
Pf growth 96h = P. falciparum growth inhibition at 96 hour, primary screen for plastid delayed-death inhibitors. Potency, µM (highest dose often 28.7 µM), for the others: top-dose activity change, negative = inhibition, hits mostly inhibitors. P. falciparum luciferase reporter growth, 96 h. hit rate 6.9% among 320,000; active = well fitted inhibition curve with a large enough effect; inconclusive = small, poorly fitted or top-dose-only effect, or another doubt; inactive = no such curve, though single readings can be large or run the other way; also: potency is read from the fitted curve at half-maximal effect; % is scaled to controls: 0 for no effect and ±100 for the full control effect
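P. falciparum expressing integrated firefly luciferase, in erythrocytes at 2% hematocrit, 0.05% parasitemia, incubated with compounds 96 h at 37 C, 5% CO2. Growth inhibition read as loss of luminescence; two-generation exposure targets delayed-death apicoplast inhibitors.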
Shiga inhibitor = blocks Shiga toxin action in Vero cells. AID 2315. Vero cells, Shiga toxin protein synthesis inhibition reporter. inhibition, % at 38.7 µM. hit rate 9.2% among 290,000; in the data active = inhibition mostly above about 28%, no sharp cut-off; inactive = mostly below about 43%; also: 0% is about no effect
SARS PLP yeast = blocks SARS-CoV papain-like protease in a yeast assay; Potency, µM (titrated, usually from 32.9 µM), for the others: at the top dose activity, positive = growth rescue, actives largely listed as activators; AID 485353; S. cerevisiae expressing SARS-CoV PLpro, growth rescue; hit rate 0.19% among 330,000; also: potency is read from the fitted curve at half-maximal effect; 0% is about no effect; nearly all actives have a fitted effect of over 55% in size
Pf growth 48h = inhibits P. falciparum growth in the first generation, 48 h; AID 504832; hit rate 5.9% among 310,000; P. falciparum luciferase growth in erythrocytes, 48 h; Potency, µM (top dose mostly 28.7 µM), for the others: top-dose activity change, negative = inhibition, usual class: inhibitors; active = well fitted inhibition curve with a large enough effect; inconclusive = small, poorly fitted or top-dose-only effect, or another doubt; inactive = no such curve, though single readings can be large or run the other way; also: potency is read from the fitted curve at half-maximal effect; % is scaled to controls: 0 for no effect and ±100 for the full control effect
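First compound was added to culture medium, then infected red cells at 0.1% parasitemia and 2% hematocrit (final). After incubation at 37 C under 5% CO2, luciferase detection reagent was dispensed and light output recorded.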
* hit, by the source's call; u = inconclusive; x = no result shown; ! = a repeat was not active; [ ] = another dose, or the depositor's remark. Unless noted, calls follow the shape of the full dose curve.

SMILES	NS1 function inh	Cycloheximide cs	Pf growth 96h	Shiga inhibitor	SARS PLP yeast	Pf growth 48h
Cc1cc(OCC(=O)Nc2ccc(S(=O)(=O)N3CCN(C)CC3)cc2)ccc1Br	8%	-3	6.6µM*	-7	12%	12µM*
COc1ccc2c(c1)CCc1cn[nH]c1-2	0%	13*	22%	23	-3%	-6%[0.00184 µM]
CCOC(=O)CNC(=O)Cn1cnc2c(nnn2-c2ccccc2)c1=O	12%	-2	49%	15	2%	10%
Oc1ccccc1-c1nc2c3ccccc3c3ccccc3c2[nH]1	7%	9	u	36	-5%	9.3µM*
Cc1ccc(C(=O)NCCNS(C)(=O)=O)cc1	0%	14	u	45	0%	40%
CC(=O)Nc1nonc1NC(=O)c1ccc(C(C)(C)C)cc1	0%	20*	132%	58*	-4%	u
O=C(Nc1ccc(Cl)cc1)c1ccc2c(c1)OCO2	-40%	30*	x	49*	-4%	198%
CC[n+]1ccc(/C=C2\Sc3ccccc3N2CCCS(=O)(=O)[O-])c2ccccc21	0%	-2	6%	1	1%	2%
Cc1ccc(C)c(-c2cc(C(=O)Nc3cccc(C(=O)O)c3)c3ccccc3n2)c1	4%	-3	94%	-5	1%	-19%
Cc1ccccc1CS(=O)(=O)c1nnc([C@H](Cc2ccccc2)NC(=O)OC(C)(C)C)o1	-150%	40*	u	20	-37%	x
COc1cccc(-c2cc(C(=O)NCc3ccco3)no2)c1	-11%	50*	u	86*	4%	x
CCOC(=O)N1CCN(C(=O)c2ccccc2NC(C)=O)CC1	3%	24*	6%	72	0%	-72%
CCOC(=O)C1CCCN(CC(=O)Nc2cccc(C(C)=O)c2)C1 (stereo unspecified)	3%	-2	-14%	-1	0%	0%
Cc1ccc(Nc2nc(N)c([N+](=O)[O-])c(NCc3ccco3)n2)cc1	11%	34*	12µM*	55*	9%	0%
COC(=O)Cc1csc(Nc2ccc(F)c(Cl)c2)n1	x	21*	24%	30	-33%	15%
CCCCNC(=O)NNC(=O)c1ccco1	-31%	-3	-66%	-3	2%	7%
COc1ccc(OC)c(S(=O)(=O)N2CCC(C(=O)NC3CCCC3)CC2)c1	3%	-3	-78%	-2	2%	-12%
COc1cccc(CN2CC(C(=O)NC3CCC3)CCC2=O)c1 (stereo unspecified)	4%	2	-44%	-5	21%	-11%
Cc1ccc(NC(=O)C2CCN(C(=O)NC3CCCCC3)CC2)c(C)c1	4%	-2	u	-3	-3%	u
C=CCN(CC=C)C(=S)Nc1ccc(OC)c(OC)c1	x	-5	u	12	0%	3%
Cc1ccc(NC(=S)Nc2nc(CC(=O)Nc3ccccc3)cs2)cc1	14%	14*	42%	15	5%	-2%
O=C(O)CSc1nnc(CSc2nc3ccccc3s2)n1-c1ccccc1	4%	1	-1%	-12	5%	7%
COc1cc(N)c(Cl)cc1C(=O)N[C@@H]1CCN(CCCOc2ccc(F)cc2)C[C@@H]1OC	x	5	x	-7	9%	x
CC(C)Cc1nnc(NC(=O)CCC(=O)N2CCN(Cc3ccccc3)CC2)s1	-1%	-3	-16%	6	4%	7%
O=C(Cc1ccccc1)Nc1cc(C(=O)c2ccccc2)ccc1N1CCOCC1	-48%	-2	5.2µM*	-9	-11%	x
SMILES	NS1 function inh	Cycloheximide cs	Pf growth 96h	Shiga inhibitor	SARS PLP yeast	Pf growth 48h
CCOC(=O)C1(CCOc2ccccc2)CCN(Cc2cccc(F)c2)CC1	-19%	1	u	5	4%	0%
CC(C)(C)NCC(O)c1cc(Cl)c(N)c(Cl)c1 (stereo unspecified)	-2%	5	11µM*!	-3	u	12µM*
CCSc1nc2c(c(=O)n(C)c(=O)n2C)n1Cc1ccc(Cl)cc1	-4%	x	x	x	x	x
O=C(/C=C/c1cccs1)NCc1ccccc1	0%	35*	109%	41	0%	96%
CCn1c2ccccc2c2cc(/C(C)=N/O)ccc21	-40%	14	42%	3	-19%	-1%
O=[N+]([O-])c1ccc(N2CCN(S(=O)(=O)c3ccccc3)CC2)cc1NCC1CCCO1 (stereo unspecified)	14%	-3	u	-8	-7%	8%
Oc1ccccc1N=Nc1ccccc1O	x	94*	68%	194*	-24%	2.6µM*
COc1ccc(-c2nc3cnccn3c2NCc2ccccc2)cc1SC1CCCCC1	x	x	13µM*	x	0%	u
CCC1CCc2sc(C(=O)NC3CCN(Cc4ccccc4)CC3)cc2C1 (stereo unspecified)	x	x	u	x	-2%	u
O=C(Nc1ccc(Cl)cc1)N(C1=NCCC1)c1ccc(OC(F)F)cc1	20%	41*	42%	75*	-13%	43%
CC1CCC(C#N)(N(C)C(=O)CSc2nnc(C3CC3)n2C2CC2)CC1 (stereo unspecified)	x	x	u	x	1%	u
COc1ccc(C2CC(c3ccccc3)=NN2c2ccc(C(N)=O)cc2)cc1 (stereo unspecified)	x	-2	u	-5	-16%	u
O=[N+]([O-])c1cccc(NC(=S)N2CCc3ccccc3C2)c1	x	59*	17%	79*	-1%	2%
CC(=O)N1CCOc2cc(S(=O)(=O)NC(C)c3ccccc3)c(Cl)cc21 (stereo unspecified)	18%	3	-16%	9	-3%	-64%
O=C(CN1CCN(c2ncccn2)CC1)N1CCN(C(c2ccccc2)c2ccccc2)CC1	-18%	x	x	x	x	x
COc1ccc(Cn2c(=O)oc3ccc(C)cc32)cc1	-9%	-5	u	-4	-2%	-4%
CC(=O)Nc1ccc(NC(=O)COC(=O)c2c(-c3ccccc3)noc2C)cc1	x	x	0%	x	2%	u
N=C1c2ccccc2CN1NC(=O)c1cccc(S(=O)(=O)N2CCCC2)c1	-4%	0	-23%	-16	0%	0%
CCn1c(-c2c(Cl)c(C)nn2C)n[nH]c1=S	19%	-4	u	-7	-17%	-9%
